HP1b binding inh: HP1-beta chromodomain-methylated histone interaction inhibition; P83916; AlphaScreen HP1-beta / biotin-H3K9me3 peptide binding; Potency, µM (series often up to 114 µM), usual class: inhibitors; hit rate 0.56% among 390,000; AID 540317; note: nearly all actives have a fitted effect of over 70% in size
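HP1-beta protein (50 nM final) preincubated 30 min at room temperature with biotinylated H3(1-18)K9me3 peptide (50 nM) in PBS pH 7.4, 0.01% Tween-20, then compound added for 30 min. AlphaScreen streptavidin donor/nickel chelate acceptor beads (10 ug/mL final), 30 min dark, luminescence read.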
L3MBTL1 block: blocks human L3MBTL1; hit rate 0.66% among 230,000; Potency, µM (highest dose often 57.1 µM), most hits filed as inhibitors; AlphaScreen L3MBTL1–H3K9me1 peptide binding; AID 485360; Q9Y468; note: nearly all actives have a fitted effect of over 60% in size
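L3MBTL1 (50 nM) pre-complexed 30 min with biotinylated H3(1-15)K9me1 peptide (75 nM), then compounds added for 30 min at room temperature; AlphaScreen streptavidin donor/nickel chelate acceptor beads (10 ug/mL final) read after 30 min dark incubation.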
G9a block: G9a (human) methyltransferase inhibition; G9a H3K9 monomethylation, AlphaScreen, 2 h; AID 504332; Q96KQ7; hit rate 8.8% among 350,000; Potency, µM (highest dose often 102 µM), most hits filed as inhibitors; note: nearly all actives have a fitted effect of over 75% in size
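Chemiluminescent proximity detection of H3K9 monomethylation, read after 10 min bead incubation in the dark. Reaction: 20 nM G9a, 500 nM biotin-H3K9 peptide, 20 uM SAM cofactor, 2 h, room temperature, following 15 min enzyme-compound preincubation.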
GLS inh: inhibitors of human glutaminase (GLS); O94925; GLS enzymatic activity, qHTS titration; Potency, µM (highest dose often 45.5 µM), most hits filed as inhibitors; hit rate 0.21% among 410,000
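hKGA in 45 mM KH2PO4 (pH 8.2), 0.02% Tween-20 with compound, then 1mM L-Glutamine (stock as added) plus glutamate oxidase/HRP/Amplex red coupling mix. Fluorescence read initially and after 30 min at RT; signal change reflects glutamate formation.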
BAZ2B block: BAZ2B (human) inhibition | Potency, µM (top dose mostly 114 µM), usual class: inhibitors | Q9UIF8 | AlphaScreen BAZ2B-H3K14Ac peptide displacement | hit rate 4.4% among 360,000; note: nearly all actives have a fitted effect of over 60% in size
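Compounds, titrated to a top concentration of 110 uM, were incubated 30 min at room temperature with preformed BAZ2B/acetyl-K14 H3 peptide complex (50 nM each). Proximity signal was measured by AlphaScreen after 20 min with beads.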
JMJD2A Tudor: blocks the human JMJD2A Tudor domain. O75164. AlphaScreen JMJD2A-Tudor / H3K4me3 peptide binding. Potency, µM (titrated, usually from 114 µM), hits mostly inhibitors. hit rate 4.4% among 390,000; note: nearly all actives have a fitted effect of over 50% in size
Hits are given with their value; – = inactive; ? = inconclusive; · = no result given; [ ] = dose if it differs, or a comment. The list is not random: actives were taken first. Their share in the collection is about 10%. Calls come from the whole dose curve; as a rule, active = well fitted curve in the direction sought with a large enough effect; inconclusive = small, poorly fitted or top-dose-only effect, or another doubt; inactive = no such curve, though single readings can be large; an effect the other way counts as inactive or inconclusive.

SMILES	HP1b binding inh	L3MBTL1 block	G9a block	GLS inh	BAZ2B block	JMJD2A Tudor
CC(=O)Nc1ccc(S(=O)(=O)NC2(C(F)(F)F)NC(=O)N(CCc3ccc(F)cc3)C2=O)cc1 (stereo not given)	–	·	–	–	–	–
CCCC1=C/C(=C/c2ccc(-c3ccccc3OC)o2)C(=O)O1	–	–	28µM	–	40µM	?
COc1ccc(C)cc1NC(=O)c1cc2c(=O)n(Cc3cccnc3)ccc2nc1C	–	·	–	–	–	–
CCOC(=O)c1cc(C#N)c(SCC(=O)Nc2ccc(C(C)=O)cc2)[nH]c1=O	–	–	?	–	–	–
CCCn1c(SCC(=O)NCC)nc2sc3c(c2c1=O)CCC3	–	·	–	?	–	–
COc1ccc(/C(C)=N/NC(=O)CNC(=O)c2cccnc2)cc1	–	·	–	–	–	–
CCOC(=O)c1c(C)oc2ncnc(Nc3cc(Cl)ccc3OC)c12	–	·	–	–	–	–
COc1cc(CN(C(=O)c2ccc(C)cc2)c2ccccn2)cc(OC)c1OC	–	·	–	–	–	–
Cc1nc(C)c(-c2csc(Nc3ccc(N)cc3)n2)s1	?	–	39.8µM	–	28.2µM	50.1µM
Nc1c(Cl)cc(N=Nc2ccccc2)cc1Cl	?	·	·	–	·	14µM
O=C(CN1CCOCC1)N1CCN(c2ccc([N+](=O)[O-])cc2)CC1	–	–	–	–	–	–
COc1cccc(/C=C/C(=C2/C(=O)N(c3ccccc3)N=C2C)c2ccc(C)cc2)c1OC	?	–	1.1µM	–	?	?
COc1ccc2[nH]c(C(=O)O)c(NS(=O)(=O)c3ccc(C)cc3C)c2c1	–	·	40µM	–	–	–
Nc1nc(-c2cccs2)c(-c2cccs2)s1	?	·	?	–	?	–
COc1ccc(NC(=O)c2ccc(-c3nc(COc4ccccc4)c(C)o3)cc2)cc1	–	·	–	–	–	–
Cc1ccnc(N=O)c1	?	–	·	–	·	20µM
COc1ccc(N=Nc2cc(OC)c(N)cc2OC)cc1	50µM	·	·	–	·	45µM
Cc1c(C)n(CC(O)CN2CCCCC2)c2ccccc12 (stereo not given)	?	–	?	–	44.7µM	1.58µM
COc1ccc2c(c1)CC/C2=N\OC(=O)c1ccccc1OC	–	–[11.4 µM]	–	–	–	–
CCc1ccccc1NC(=O)N1CCCn2nc(C)cc21	–	·	–	–	–	–
COc1ccc(-n2c(O)c(/C=N/Nc3nc(C)cc(C)n3)c3ccccc3c2=O)cc1OC	–	–	–	?	–	–
COc1ccc(CC(=O)N(CCC2=CCCCC2)c2c(N)n(Cc3ccccc3)c(=O)[nH]c2=O)cc1	·	·	·	–	·	·
CCN(CCCNC(=O)c1cn(CC)c2ccc(S(=O)(=O)N(C)C)cc2c1=O)c1cccc(C)c1	–	–	35µM	–	?	?
Cc1ccc(OCC(=O)NNC(=O)c2cccnc2)cc1	–	–	79µM	–	–	–
O=C(Cn1nc(CNc2ccc(Cl)cc2)[n+]2c1CCCCC2)c1ccc(Br)cc1	–	–	?	–	?	–
SMILES	HP1b binding inh	L3MBTL1 block	G9a block	GLS inh	BAZ2B block	JMJD2A Tudor
N#CC1(NC(=O)COc2cc(F)ccc2[N+](=O)[O-])CCCCC1	–	–	?	–	–	–
C/C(=N\NC(=O)c1ccc(N(C)C)cc1)c1ccc(C)cc1C	–	–	?	–	?	–
COc1cc(O)c(C(CC(=O)N2CCN(c3ccccc3)CC2)c2ccc(N(C)C)cc2)c(OC)c1 (stereo not given)	?	·	?	–	25µM	28µM
Cc1ccc(S(=O)(=O)c2c(COC(=O)c3ccccc3Cl)c(-c3ccccc3)nn2C)cc1	–	·	–	–	6.3µM	–
CCCCCN1CN(S(=O)(=O)c2cccs2)c2nc3ccccc3nc21	–	–	28.2µM	–	–	–
CCC(C)(C)C1CCC(=NNC(=S)Nc2cccnc2)CC1 (stereo not given)	–	–	7.94µM	–	?	44.7µM
CN(C)C(CNc1ccc(C(F)(F)F)cc1[N+](=O)[O-])c1ccccc1 (stereo not given)	45µM	·	32µM	–	8.9µM	35µM
CCSc1nnc(NC(=O)C(CC)(C(F)(F)F)C(F)(F)F)s1	–	·	50µM	–	?	–
S=c1nccc(-c2ccc(Cl)cc2)[nH]1	–	–	–	?	–	–
COc1cccc(C(=O)N2CCN(Cc3ccccc3C(F)(F)F)CC2)c1	?	–	3.55µM	–	28.2µM	–[11.4 µM]
O=C(CNc1ccc(Cl)cc1)NNC(=S)NCc1ccccc1	–	–	50µM	?	–	?
Cc1ccc(CNCc2ccc3c(c2)n(C)c(=O)n3C)cc1	–	·	–	–	–	–
Cc1nc2sc(C(c3ccco3)N3CCN(C(c4ccccc4)c4ccccc4)CC3)c(O)n2n1 (stereo not given)	–	?	25µM	–	?	50µM
COc1ccc(-c2cn3nc(N4CCC(C(=O)Nc5cccc(OC)c5)CC4)sc3n2)cc1	–	·	–	–	–	–
CC(OC(=O)c1cccnc1SCc1cc(=O)n2ccccc2n1)c1ccccn1 (stereo not given)	–	·	50µM	–	–	–
CCOC(=O)c1c(Nc2ccc(OC)cc2)nnc(-c2ccccc2)c1-c1ccccc1	–	·	7.9µM	–	?	?
CCc1ccc(Nc2nc(-c3cc4cccc(OC)c4oc3=O)c(CC)s2)cc1	–	·	–	–	–	–
FC(F)Oc1ccc(NC(=S)Nn2cnnc2)cc1	–	·	6.3µM	–	–	?
Cc1ccc(N(Cc2cc(=O)[nH]c3ccccc23)C(=O)C(C)C)cc1	–	–	50.1µM	–	–	–[11.4 µM]
Cc1ccc(NC(=O)CSc2ccc(C(N)=O)cc2[N+](=O)[O-])cc1	–	–	–	–	–	–
CC(C)(C)c1cn(-c2ccc(Cl)cc2)c(=S)[nH]1	–	·	2µM	–	–	35µM
Cn1cnc(S(=O)(=O)N2CCC(C(=O)N3CCN(c4ccc(Cl)cc4)CC3)CC2)c1	–	·	–	–	–	–
COC(=O)c1cc2oc3ccccc3c2n1Cc1c(C)cc(C)cc1C	–	·	–	–	–	–
CCc1ccc(NC(=O)C(=O)NCC(c2cccnc2)N2CCN(c3ccc(F)cc3)CC2)cc1 (stereo not given)	–	·	?	–	–	–
COc1ccc(CNc2ncnc3ccc(-c4c(C)noc4C)cc23)cc1	·	·	·	·	·	–

Bioassay records deposited in PubChem by National Center for Advancing Translational Sciences (NCATS).
